This is one part of a sample in which hits are shown more often than they occur.
Shiga toxin inh = blocks Shiga toxin action in Vero cells | Vero cells, Shiga toxin protein synthesis inhibition reporter | inhibition, % at 38.7 µM | actives 9.2% (n = 290,000) | AID 2315; in the data active = inhibition mostly above about 28%, no sharp cut-off; inactive = mostly below about 43%; also: 0% is about no effect
LmPK inhibitor = inhibitors of Leishmania mexicana pyruvate kinase; Q27686; purified LmPK, Kinase-Glo ATP luminescence, 1 h; Potency, µM (top dose mostly 57.5 µM), without a hit: top-dose activity change, negative = inhibition, usual class: inhibitors; actives 0.37% (n = 290,000); also: potency is read from the fitted curve at half-maximal effect; % is scaled to controls: 0 for no effect and ±100 for the full control effect
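0.1 nM LmPK, 0.5 mM PEP, 0.1 mM ADP; 50 mM imidazole pH 7.2, 7 mM MgCl2, 50 mM KCl; 1 h RT. Kinase-Glo luminescence readout, normalized to no-enzyme (full inhibition) and uninhibited wells.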
TbPYK inhibitor = blocks Trypanosoma brucei pyruvate kinase; Potency, µM (top dose mostly 76.8 µM), for inactives: at the top dose activity, negative = inhibition, hits mostly inhibitors; Q57TT1; TbPYK enzyme, Kinase-Glo Plus ATP luminescence, 45 min; actives 0.12% (n = 410,000); also: potency is read from the fitted curve at half-maximal effect; % is scaled to controls: 0 for no effect and ±100 for the full control effect; nearly all actives have a fitted effect of over 50% in size
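Glycolytic pyruvate kinase of T. brucei was incubated with substrate, test compound and 130 uM ADP for 45 minutes at room temperature. Luminescent Kinase-Glo Plus signal was measured after 10 minutes.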
Cycloheximide cs = counter-screen for Shiga toxin inhibitors: cycloheximide protein synthesis inhibition. AID 2314. cell reporter, cycloheximide protein synthesis inhibition counterscreen. actives 12% (n = 300,000). max response, %; in the data active = max response mostly above about 13%, no sharp cut-off; inactive = mostly below about 14%; also: read at 38.3 µM for the half of the compounds with a filed dose; 0% is about no effect
RE007 growth inh = less growth of the S. pombe RE007 Vpr strain. S. pombe RE007 Vpr strain, BacTiter-Glo ATP luminescence, 24 h. Potency, µM (doses to about 92.2 µM), without a hit: top-dose activity change, negative = less growth, hits mostly inhibitors. actives 0.21% (n = 360,000); active = well fitted falling curve with a large enough effect; inconclusive = small, poorly fitted or top-dose-only effect; inactive = no such curve, though single readings can be large or run the other way; also: potency is read from the fitted curve at half-maximal effect; % is scaled to controls: 0 for no effect and ±100 for the full control effect; nearly all actives have a fitted effect of over 50% in size
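Fission yeast strain RE007, carrying one chromosomally integrated HIV-1 vpr copy, was seeded at OD 0.01 in PMG+AL medium with 23 nL pinned compound. After 24 h at 30 °C and 99% humidity, viability was read by BacTiter-Glo luminescence.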
FBPA Giardia inh = Giardia lamblia aldolase inhibition; purified Giardia FBPA; A8B2U2; actives 0.71% (n = 290,000); Potency, µM (series often up to 59.6 µM), for inactives: top-dose activity, negative = inhibition, usual class: inhibitors; also: potency is read from the fitted curve at half-maximal effect; % is scaled to controls: 0 for no effect and ±100 for the full control effect; nearly all actives have a fitted effect of over 55% in size
Target sequence (A8B2U2 whole entry, looked up): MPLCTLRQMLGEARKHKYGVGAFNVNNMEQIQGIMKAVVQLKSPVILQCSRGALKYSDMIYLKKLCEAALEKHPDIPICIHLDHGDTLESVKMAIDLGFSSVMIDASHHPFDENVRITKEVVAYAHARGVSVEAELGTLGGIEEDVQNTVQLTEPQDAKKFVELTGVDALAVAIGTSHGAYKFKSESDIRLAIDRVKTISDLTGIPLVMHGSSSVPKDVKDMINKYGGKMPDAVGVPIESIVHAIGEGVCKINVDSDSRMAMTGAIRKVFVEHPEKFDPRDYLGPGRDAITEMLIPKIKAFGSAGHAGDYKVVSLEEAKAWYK
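40 nM FBPA preincubated 10 min at RT with compound (up to 57.5 uM final), then substrate plus GAPDH/TPI/NAD/arsenate coupling and diaphorase/resazurin added. Fluorescence read after 20 min at RT, 525/598 nm.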
An asterisk follows results filed as active; ? = inconclusive; nt = not tested or not shown; [ ] = remark or other dose. Unless noted, calls follow the shape of the dose curve; as a rule, active = well fitted curve in the direction sought with a large enough effect; inconclusive = small, poorly fitted or top-dose-only effect, or another doubt; inactive = no such curve, though single readings can be large; an effect the other way counts as inactive or inconclusive.

SMILES	Shiga toxin inh	LmPK inhibitor	TbPYK inhibitor	Cycloheximide cs	RE007 growth inh	FBPA Giardia inh
Cc1cc(C)c(O)c(NC(=S)NC(=O)Cc2ccccc2)c1	4.7	-2.5%	0.4%	-1.0	-10.0%	6.6%
COc1cc(C(=O)N/N=C/c2ccc(OC(=O)c3ccccc3Cl)cc2)ccc1O	21.6	-1.0%	2.7%	26.1*	4.2%	1.6%
CC1CCN(C2=C(NS(=O)(=O)c3ccc(Br)cc3)C(=O)c3ccccc3C2=O)CC1	38.1*	-3.0%	-4.8%	32.0*	-26.1%	-30.0%
O=C(O)Cn1nnc(-c2ccc(OCc3cccc(C(F)(F)F)c3)cc2)n1	nt	nt	3.4%	nt	nt	nt
Cc1cc(Cl)c2oc(C(=O)N3CCN(C(=O)c4ccco4)CC3)c(C)c2c1	65.3*	7.2%	0.0%	38.4*	-8.2%	5.0%
O=c1c(-c2ccc(Br)cc2)[n+]([O-])c2ccccc2n1OCc1ccccn1	22.8	2.2%	?	0.4	6.4%	0.0%
O=C(CN1C(=O)COc2ccccc21)NCCCN1CCCCC1	-2.1	0.1%	-11.9%	-0.8	-10.9%	nt
Nc1ccn([C@@H]2O[C@H](C(=O)N[C@H](CO)Cc3ccccc3)[C@@H](O)[C@H]2O)c(=O)n1	nt	nt	-7.3%	nt	4.2%	nt
Cc1cccc(Nc2ncc3c(n2)CC(c2ccco2)CC3=O)c1 (stereo unspecified)	20.3	6.2%	3.2%	15.1*	-16.6%	0.8%
O=C(NCCc1cn2ccsc2n1)c1cccs1	24.9*	1.5%	0.2%	23.3*	-9.9%	-5.5%
COc1cccc(N2CCN(C(=O)c3ccc(CSc4nc5ccncc5[nH]4)cc3)CC2)c1	-7.7	0.7%	26.1%	-2.2	-7.9%	-28.6%
CN(C)/C=C/C(=O)c1ccc(Cl)cc1Cl	11.2	-1.2%	-0.2%	17.4	-1.2%	3.2%
CCNS(=O)(=O)c1ccc(NC(=O)c2ccc(Cn3cc([N+](=O)[O-])cn3)o2)cc1	22.7	5.1%	-1.0%	5.0	-5.0%	15.9%
C/C(=N/Nc1ccccc1[N+](=O)[O-])c1ccc(C)c([N+](=O)[O-])c1	-5.7	5.0%	-7.7%	15.5*	-3.1%	-7.5%
COc1ccc(/C=N/Nc2nc(-c3ccc(C)cc3)c(NC(C)=O)s2)cc1OC	54.9*	10.6%	-1.7%	33.6*	-10.6%	-17.2%
O=C(Nc1ccccc1C(=O)NCCc1ccccc1)c1ccco1	43.9	1.5%	-5.0%	36.6*	-5.9%	-0.2%
Cc1ccnc(NC(=O)COc2ccc(Cl)cc2)n1	40.7	0.4%	4.8%	24.8*	0.1%	3.9%
COc1ccc(C(=O)NCCn2ccc3ccccc32)cc1OC	23.0	2.9%	-8.1%	17.6*	1.8%	13.5%
C=CCNc1ncnc2c1[nH]c1ccc(C)cc12	79.4*	3.2%	1.0%	43.5*	-11.7%	-10.8%
Cc1cc(C)c(C(=O)CSc2nnc(N)s2)cc1C	21.5	8.5%	-15.7%	25.9*	8.4%	-1.0%
CC(=O)N1c2ccc(S(=O)(=O)NCC3CCC(C(=O)NC4CCCCC4)CC3)cc2CC1C (stereo unspecified)	6.6	0.7%	1.2%	0.8	2.1%	7.7%
O=[N+]([O-])c1ccccc1OCCCN1CCOCC1	21.7	-2.9%	-3.1%	9.3*	-2.7%	1.3%
COc1ccccc1NC(=O)c1coc(=O)c(Br)c1	104.0*	0.1%	-18.5%	77.0*	-10.2%	1.3%
NC(=O)N/N=C/c1cccc(C(F)(F)F)c1	17.6	4.6%	-1.1%	-2.6	-5.8%	-8.0%
O=C(Nc1cc(Br)ccc1O)c1cc(-c2cccs2)on1	78.5*	-1.8%	0.0%	21.6*	-14.0%	-2.5%
SMILES	Shiga toxin inh	LmPK inhibitor	TbPYK inhibitor	Cycloheximide cs	RE007 growth inh	FBPA Giardia inh
CCc1cccc(CC)c1NC(=O)c1cccc(S(=O)(=O)N2CCN(C)CC2)c1	-16.4	-12.0%	-4.4%	-1.6	1.6%	nt
O=C(Nc1ccc(OCc2ccccc2)cc1)Nc1ccccc1C(=O)NCCCN1CCOCC1	48.3*	14.1µM*	?	35.5*	-27.1%	5.4%
Cc1ccc(-n2ncc3c2CCCC3NC(=O)c2ccccc2N2CCOCC2)cc1C (stereo unspecified)	-27.5	-11.7%	-3.9%	2.4	-4.0%	nt
C(=N\N1CCOCC1)/c1cn(-c2ccccc2)nc1-c1ccccc1	34.7	0.7%	3.4%	21.9*	-5.2%	-1.1%
Cc1cccc(C)c1NC(=O)CN(C)C(=O)/C=C/c1cccs1	-3.0	0.3%	0.2%	0.3	4.2%	1.3%
Cc1cc(NC(=O)CSc2ccc(-c3cccc([N+](=O)[O-])c3)nn2)no1	-9.4	13.6%	6.4%	0.4	7.9%	3.9%
COc1ccc(/C=N/Nc2nc(=O)[nH]nc2C)cc1[N+](=O)[O-]	6.3	-10.9%	0.4%	7.3	5.6%	-15.4%
O=C(CSc1ccccc1)N1CCN(c2ccccc2)CC1	85.2*	-0.9%	-2.3%	17.1	-19.4%	-2.4%
COc1ccc(NC(=S)N2CCN(Cc3ccccc3)CC2)cc1	26.1	3.3%	0.2%	12.8	0.7%	6.6%
N#Cc1ccccc1Cn1c(=O)n(Cc2ccc(C(=O)NC3CCN(Cc4ccccc4)CC3)cc2)c(=O)c2ccccc21	nt	nt	-1.6%	nt	nt	nt
CC(=O)c1cccc(N(CC(=O)Nc2ccc(F)cc2)S(C)(=O)=O)c1	41.4*	-1.5%	-5.9%	11.3*	-1.5%	-1.1%
O=C(Nc1ccccc1O)c1c(O)c2c([nH]c1=O)CCCC2	115.6*	5.3%	4.2%	40.5*	7.9%	-10.2%
C/C(CCN1CCCc2nc(C)c(C)cc21)=N\OC[C@@H](O)COCc1ccco1	nt	nt	nt	nt	nt	-0.1%[12.9 µM]
O=C(CC(=O)c1ccccc1)Nc1cccnc1Cl	73.3*	-9.6%	3.2%	44.0*	-5.3%	0.2%
C/C(=N\NC(=O)c1ccccc1O)c1c(O)n(Cc2ccccc2)c(=O)[nH]c1=O	51.0	4.5%	3.2%	25.1*	-1.6%	?
COc1ccc(Nc2nnc(-c3ccncc3)s2)cc1Cl	70.8*	-6.6%	-12.5%	48.9*	-21.9%	0.8%
CC(=O)OCC1OC(n2c(Br)nc3c(=O)[nH]c(N)nc32)C(OC(C)=O)C1OC(C)=O (stereo unspecified)	nt	nt	nt	nt	nt	-6.2%
Cc1ccc(/C=C/C(=O)N2CCN(S(=O)(=O)c3c(C)c(C)cc(C)c3C)CC2)o1	-8.2	0.6%	?	-3.0	10.5%	0.5%
CCOC(=O)C(CC)n1cnc2c(nnn2-c2ccc(C)cc2)c1=O (stereo unspecified)	30.8	-1.3%	-1.3%	21.8	16.2%	5.1%
C/C(=C(/CCO)SS/C(CCO)=C(\C)N(C=O)Cc1cnc(C)nc1N)N(C=O)Cc1cnc(C)nc1N	nt	nt	-0.5%	nt	nt	nt
O=C(Nc1nncs1)C1COc2ccccc2O1 (stereo unspecified)	49.7*	-10.2%	-5.0%	13.8*	12.6%	-2.1%

High-throughput results from PubChem.
